Screens as filed in PubChem.
p53ts 32C tox: p53ts cell cytotoxicity, permissive temperature | AID 924 | H1299-p53A138V at 32C, ATP luminescence viability, 24 h | Potency, µM (top dose mostly 46.1 µM), inactives show top-dose activity change, negative = cytotoxicity, actives largely listed as cytotoxic | hit rate 0.93% among 130,000;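 further: 0% = DMSO and -100% = full killing by reference compound; nearly all actives have a fitted effect of over 55% in size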
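ATP-content luminescence (ATPlite) read-out after 24 h compound exposure at 32C in H1299-p53A138V cells (600/well). Tested up to 46 uM. Normalized to DMSO (0%) and 100 uM tamoxifen (100% killing); Hill-fit AC50.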
p53ts 39C kill: p53ts cell cytotoxicity, nonpermissive temperature | H1299-p53A138V viability at 39C, ATP luminescence, 24 h | Potency, µM (top dose mostly 46.1 µM), for the others: at the highest dose activity change, negative = cell killing, hits mostly cytotoxic | hit rate 1.5% among 130,000 | AID 902; further: on the % scale 0 is the no-effect control and ±100 the full control effect; nearly all actives have a fitted effect of over 55% in size
Peg3 imprint: inducers of genomic imprint erasure in mouse ES cells | hit rate 0.02% among 110,000 | Potency, µM (titrated, usually from 60.7 µM), for the others: top-dose activity change, positive = activation, actives largely listed as activators | AID 1948 | mouse ES Peg3-LacZ reporter, beta-gal luminescence, 40 h
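Each well holds 300 Peg3LacZ-Neo (maternal) female ES cells incubated 40 h at 37C, 5% CO2. LacZ is measured by BetaGlo luminescence, with AC50 and maximum efficacy derived from dose-response curves.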
Starred values were filed as active, the others as inactive; ? = inconclusive; · = not tested or not shown; [ ] = dose if it differs, or a comment. Only some compounds are listed: those with a hit (about 1.8% of all), similar ones and a draw of the others. The call rests on the fitted dose curve; in most records, active means well fitted curve in the direction sought with a large enough effect; inconclusive means small, poorly fitted or top-dose-only effect, or another doubt; inactive means no such curve, though single readings can be large; an effect the other way counts as inactive or inconclusive. Potency means the concentration at half of the fitted maximal effect.

SMILES | p53ts 32C tox | p53ts 39C kill | Peg3 imprint
CCOc1ccc2nc(NC(=O)c3ccccc3)sc2c1 | 6.3µM* | ? | -74%[10.9 µM]
COc1ccc2cc(-c3nc4ccc(C(=O)O)cc4[nH]3)c(=O)oc2c1 | 1.6µM* | 2.5µM* | -91%[10.9 µM]
COc1ccc2nc(C)cc(Nc3ccc(N4CCOCC4)cc3)c2c1 | -6% | 2% | 3%
FC(F)(F)c1cccc(N2CCN(c3nc4ccccc4n4cnnc34)CC2)c1 | -2% | 16µM* | -8%[10.9 µM]
CCn1cc(SCC(=O)NCc2ccc3c(c2)OCO3)c2ccccc21 | 5µM* | 5µM* | -90%
Cc1ccc(NC(=O)CN2C(=O)CCn3nc(-c4cccn4C)cc32)c(Cl)c1 | -5% | -6% | 1%[10.9 µM]
Cc1ccc(NC(=O)C(=O)NCC(c2cccnc2)N2CCOCC2)cc1C (stereo not drawn) | ? | ? | 7%[10.9 µM]
CCOc1ccc(NC(=O)Nc2cccc(C)n2)cc1 | -22% | ? | 4%[10.9 µM]
Cc1c(N=CC=Nc2c(C)n(C)n(-c3ccccc3)c2=O)c(=O)n(-c2ccccc2)n1C | -2% | -1% | 2%
COc1cc(C(=O)Nc2cc(-c3nc4cc(C)ccc4o3)ccc2C)cc(OC)c1OC | 13µM* | ? | -15%
CC(=O)c1ccc(S(=O)(=O)Nc2ccc(-c3ccc(N4CCCCC4)nn3)cc2)cc1 | ? | 4µM* | 5%[10.9 µM]
CCN(c1ccccc1)S(=O)(=O)c1nnc(NC(=O)c2ccco2)s1 | ? | 1.3µM* | -35%[10.9 µM]
Cc1nc2ccccc2n1CCc1nc2c3ccccc3nc(SCC(=O)Nc3ccc(C(C)C)cc3)n2n1 | ? | 10µM* | -15%[10.9 µM]
COC(=O)Cc1ccc(NC(=O)c2ccc(Br)o2)cc1 | -28% | ? | -75%
Cc1ccnc(NC(c2cc(C)ccc2O)c2ccc3cccnc3c2O)c1 (stereo not drawn) | ? | 13µM* | -14%[10.9 µM]
Cc1cccc(Nc2cc(C)nc3nc(Cc4ccc(Cl)cc4)nn23)c1 | 33% | -7% | -9%[10.9 µM]
COc1cc(NCc2ccc3nc(N)nc(N)c3c2C)cc(OC)c1OC | · | · | -20%
COc1ccc(-n2nnc(-c3nc(-c4cccs4)no3)c2N)cc1OC | -5% | -16% | 4%[10.9 µM]
COC(=O)C1=C(C)N(Cc2ccccc2)[C@]23O[C@](C(=O)OC)(C(=O)N2C1c1ccccc1)C(c1ccccc1)C3C(=O)c1ccccc1 (stereo partly drawn) | -6%[9.22 µM] | 6%[9.22 µM] | ·
O=C(Nc1ccc(F)cc1F)c1noc2c1CCC2 | -25% | -23% | -65%
CCCCN1CSC(=S)N(Cc2ccccc2)C1 | -7%[9.22 µM] | -1%[9.22 µM] | -10%[10.9 µM]
CCOC(=O)c1c(-c2ccccc2)oc2ccc(NS(=O)(=O)c3ccc(OC)cc3)cc12 | 20% | -16% | -21%[10.9 µM]
COc1ccc(-c2cc(=O)c3ccccc3[nH]2)cc1 | · | · | -33%[97.3 µM]
O=C(Cn1ncc2c3ccccc3n(Cc3ccccc3F)c2c1=O)NCCc1ccc(Cl)cc1 | 13% | -14% | -9%[10.9 µM]
O=C(CCSCc1ccccc1Cl)N1CCN(c2ccc(F)cc2)CC1 | -6% | ? | -3%[10.9 µM]
SMILES | p53ts 32C tox | p53ts 39C kill | Peg3 imprint
CCOc1cccc(CNC(=O)c2ccc(N3CCCC3)c(NC(=O)NCc3ccc(F)cc3)c2)c1 | -9% | -3% | 12%[10.9 µM]
Cc1ccn2cc(C(=O)Nc3ccc4c(c3)OCCO4)nc2c1 | 13µM* | 13µM* | -32%
O=C(O)Cc1cccc(OCCCN(Cc2cccc(C(F)(F)F)c2Cl)CC(c2ccccc2)c2ccccc2)c1 | · | · | -33%
CCOC(=O)c1ccc(N2C(=O)c3n[nH]c(-c4cccs4)c3C2c2ccc(CC)cc2)cc1 (stereo not drawn) | ? | 10µM* | 6%[10.9 µM]
O=C(/C=C\Nc1ccccn1)c1ccc(Cl)cc1 | 7.9µM* | 13µM* | -85%
CCOC(=O)c1c(-c2ccccc2)oc2ccc(NS(=O)(=O)c3ccccc3)cc12 | 43% | 16µM* | -26%[10.9 µM]
CC(=O)c1cccc(NC(=O)c2cc3ccccn3n2)c1 | 13µM* | 13µM* | -72%
COc1ccc(-c2[nH]c(-c3ccc(Cl)cc3)nc2SCC(=O)NCC2CCCO2)cc1 (stereo not drawn) | 0% | -5% | -4%[10.9 µM]
O=C(Nc1ccc(NC(=O)c2cc3ccccc3o2)cc1)c1ccccc1 | -2% | -2% | -13%[10.9 µM]
COc1ccc(NS(=O)(=O)c2cccc(C(=O)O)c2)cc1 | 5% | -9% | -4%
CC(C)(C)OC(=O)N1CCC(c2c(C(=O)NCCN3CCC(Cc4ccccc4)CC3)cnn2-c2ccccc2)CC1 | ? | 32µM* | -15%[10.9 µM]
CCc1ccc2oc(-c3cc(N)ccc3Cl)nc2c1 | ? | 10µM* | -76%
Cc1cc(C)c(NC(=O)Cc2ccc(-n3c(C)nc4cccnc43)cc2)c(C)c1 | 12% | 1% | -14%[10.9 µM]
